Results on four compounds are retold here after PubChem BioAssay (NCI).

Compounds without any hit were thinned out: in the full panel of roughly 79,000, 15% have a hit. Unmarked numbers belong to inactive results. Calls of active or inactive are those of the source. Cut-off read from the data, not from the text of the source: active = growth inhibition above about 70%; inactive = the rest.

A short description of assay [1]: NCI Yeast Anticancer Drug Screen. Data for the rad50 strain (AID 155).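 Note: 0% = growth of vehicle-only cultures of the same strain.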 The following applies: S. cerevisiae rad50 strain growth inhibition, stronger effect = higher value. In a few lines:
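Genetically altered yeast (DNA repair pathway); compound treatment; growth inhibition vs vehicle ctrl.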

Assay [2] can be described thus: NCI Yeast Anticancer Drug Screen. Data for the mec2-1 strain (AID 157). The conditions noted are these: S. cerevisiae mec2-1 strain, stronger effect = higher value. In a few lines: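 Test agents were screened against the mec2-1 yeast strain, with defined DNA repair or cell cycle alteration. Growth was scored as inhibition against vehicle-only controls.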
A short description of assay [3]: NCI Yeast Anticancer Drug Screen. Data for the sgs1 mgt1 strain (AID 161).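 Note: 0% = growth of cultures given vehicle only.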 The conditions noted are these: S. cerevisiae sgs1 mgt1 strain, stronger effect = higher value. In a few lines: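 Mutant yeast exposed to compound; growth scored against vehicle-only wells.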
A short description of assay [4]: NCI Yeast Anticancer Drug Screen. Data for the cln2 rad14 strain (AID 165).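 Note: 0% = growth equal to vehicle treated cultures.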 The following applies: S. cerevisiae cln2 rad14 strain, stronger effect = higher value. In a few lines: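 Growth of compound-exposed yeast (cln2 rad14 genotype) measured and expressed as inhibition relative to vehicle.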
A short description of assay [5]: NCI Yeast Anticancer Drug Screen. Data for the bub3 strain (AID 167). The following applies: S. cerevisiae bub3 mutant strain, stronger effect = higher value. In a few lines: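 Yeast carrying a defined mutation is treated with each compound, and growth is compared with that of vehicle-exposed cells to give inhibition.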
Assay [6] in a line: NCI Yeast Anticancer Drug Screen. Data for the mlh1 rad18 strain (AID 175). The following applies: S. cerevisiae mlh1 rad18 strain growth inhibition, stronger effect = higher value. In a few lines: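 In this whole-cell yeast screen, a strain with altered DNA damage repair is challenged with compound, and its growth is measured against matched vehicle-treated controls.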
The mark [7] stands for this setting: at 5.0 µM (retest, dose inferred, filed as 0.5).
Setting [8] is: at 50.0 µM (retest, dose inferred, filed as 5.0).

On to `NNC(=O)c1ccc(N)cc1O`, for which the growth inhibition in assay [1] (setting [7]) is -1%; in assay [1] (setting [8]) it was -5%; in assay [1] (at 50.0 µM), -13.6%; in assay [2] (setting [7]) it was -3%; in assay [2] (setting [8]) it was -1%; in assay [2] (at 50.0 µM) it was -13.8%. Moreover, the growth inhibition in assay [3] (setting [7]) was -2%; in assay [3] (setting [8]), -3%; in assay [3] (at 50.0 µM), -29.2%; in assay [4] (setting [7]), -2%; in assay [4] (setting [8]), -11%; in assay [4] (at 50.0 µM), 75.1% (active). In addition, the growth inhibition in assay [5] (setting [7]) is -1%; in assay [5] (setting [8]), -1%; in assay [5] (at 50.0 µM), -3.65%; in assay [6] (setting [7]) it was 0%; in assay [6] (setting [8]), -4%; in assay [6] (at 50.0 µM) it was 1.8%.

With `CCOC(=O)C1=C(C)NC(C)=C(C(=O)OCC)C1c1c(-c2ccccc2)noc1C`, the growth inhibition in assay [1] (setting [7]) is 23%; in assay [1] (setting [8]), 84% (active); in assay [1] (at 50.0 µM), 6.6%; in assay [2] (setting [7]), 7%; in assay [2] (setting [8]), 62%; in assay [2] (at 50.0 µM) it was -2.3%. Besides, the growth inhibition in assay [3] (setting [7]) is 18%; in assay [3] (setting [8]), 69%; in assay [3] (at 50.0 µM), 2.2%; in assay [4] (setting [7]), 0%; in assay [4] (setting [8]), 40%; in assay [4] (at 50.0 µM) it was -3.5%. Moreover, the growth inhibition was 1% in assay [5] (setting [7]); 70% (active) in assay [5] (setting [8]); 0.85% in assay [5] (at 50.0 µM); 2% in assay [6] (setting [7]); 61% in assay [6] (setting [8]); 11.9% in assay [6] (at 50.0 µM).

As for `NNc1ccc(Br)cc1`, the growth inhibition was 83% (active) in assay [1] (setting [7]); 98% (active) in assay [1] (setting [8]); 90.3% (active) in assay [1] (at 50.0 µM); 83% (active) in assay [2] (setting [7]); 98% (active) in assay [2] (setting [8]); 92.2% (active) in assay [2] (at 50.0 µM). The growth inhibition in assay [3] (setting [7]) is 96% (active); in assay [3] (setting [8]) it was 99% (active); in assay [3] (at 50.0 µM) it was 92.7% (active); in assay [4] (setting [7]) it was 47%; in assay [4] (setting [8]), 98% (active); in assay [4] (at 50.0 µM) it was 90.5% (active). Further, the growth inhibition in assay [5] (setting [7]) was 98% (active); in assay [5] (setting [8]), 96% (active); in assay [5] (at 50.0 µM), 91% (active); in assay [6] (setting [7]), 33%; in assay [6] (setting [8]), 100% (active); in assay [6] (at 50.0 µM) it was 89.7% (active).

For the compound `NSc1ccccn1`, the growth inhibition in assay [1] (setting [7]) is 7%; in assay [1] (setting [8]), 74% (active); in assay [1] (at 50.0 µM) it was 90.4% (active); in assay [2] (setting [7]), 9%; in assay [2] (setting [8]), 93% (active); in assay [2] (at 50.0 µM), 93.5% (active). Besides, the growth inhibition was 11% in assay [3] (setting [7]); 79% (active) in assay [3] (setting [8]); 97.8% (active) in assay [3] (at 50.0 µM); 29% in assay [4] (setting [7]); 84% (active) in assay [4] (setting [8]); 89.7% (active) in assay [4] (at 50.0 µM). Moreover, the growth inhibition in assay [5] (setting [7]) is 3%; in assay [5] (setting [8]), 92% (active); in assay [5] (at 50.0 µM), 99% (active); in assay [6] (setting [7]), 4%; in assay [6] (setting [8]), 85% (active); in assay [6] (at 50.0 µM), 96.7% (active).
